The source of these data is ChEMBL document CHEMBL1157539, “Thousands of chemical starting points for antimalarial lead identification” (Nature, 2010).

“And” between values parts separate entries of the source, which are not always exact repeats. Equal entries are not always repeated.

Common to all, as to type: functional
Assay [1] deals with Plasmodium falciparum. The assay is described as follows: GSK_TCMDC: Inhibition of Plasmodium falciparum 3D7 in whole red blood cells, using parasite LDH activity as an index of growth. Test compounds present at 2uM.
The test system of assay [2] is Plasmodium falciparum. The assay is described as follows: GSK_TCMDC: Inhibition of Plasmodium falciparum Dd2 in whole red blood cells, using parasite LDH activity as an index of growth. Test compounds present at 2uM.
The subject of the next assay is HepG2. As to the kind of experiment: GSK_TCMDC: Percent inhibition of human HepG2 cell line. Test compounds present at 10uM.

A word on the Inhibition: it is how much of the control response was suppressed. A lower Inhibition goes with a weak effect. Turning to `COc1ccc(CCN(C)CCc2ccc(NC(=O)c3cccc4c(=O)c5ccccc5sc34)cc2)cc1`, the Inhibition is reported as 95% in the assay on Plasmodium falciparum [1], 33% in the assay with Plasmodium falciparum [2] and 24% in the assay with HepG2.
The corresponding values for `Clc1ccc(CNc2ccnc(NCc3ccc4c(c3)OCCCO4)n2)c(Cl)c1` are 94%, 20% and 50%.
Taken in the same sequence, the figures for `COc1cccc2c(NN=Cc3ccccc3Cl)cc(C)nc12` were 100%, 100% and 22%.
As to `CCOCCCn1c(=N)c(C(=O)NC(C)c2ccccc2)cc2c(=O)n3cccc(C)c3nc21` (centres undefined), the Inhibition turned out to be 95% with Plasmodium falciparum [1], 31% with Plasmodium falciparum [2] and 24% with HepG2.
The corresponding values for `CCOc1cc(C(=O)NCCN(C(C)C)C(C)C)ccc1-c1nc2cc(Cl)ccc2[nH]1` are 100%, 90% and 4%.
Taken in the same sequence, the figures for `Cl.O=C(Nc1cc(Cl)cc(Cl)c1)c1cnn(-c2ccc(F)cc2)c1C1CCNCC1` were 90%, 0% and 13%.
Taken in the same sequence, the figures for `O=C(NCc1ccccc1)c1ccc(C(=O)NCC2CNCCO2)cc1.O=C(O)C(F)(F)F` (centres undefined) were 92%, 0% and 4%.
For `COc1ccc2nccc([C@@H](O)CN3CCC(NCCNc4ccccn4)CC3)c2c1.O=C(O)C(=O)O`, the Inhibition worked out at 100% in the assay with Plasmodium falciparum [1], 14% with Plasmodium falciparum [2] and 18% with HepG2.
The corresponding values for `NCC1CCCN1Cc1cccc(-c2cccc(-c3nc4cc(F)ccc4[nH]3)c2)c1.O=C(O)C(F)(F)F` (centres undefined) are 100%, 65% and 10%.
The corresponding values for `C=CCOC(=O)N1CCC(CNCc2ccc(-c3cccc(-c4nc5ccccc5[nH]4)c3)cc2)C1.O=C(O)C(F)(F)F` (centres undefined) are 100%, 50% and 39%.
The corresponding values for `COc1cc(C=CC(=O)N2CCC(CCN3CCC(c4c[nH]c5ccccc45)CC3)CC2)cc(OC)c1` are 92%, 23% and 39%.
Take `COc1cc(NC(=O)c2cc([N+](=O)[O-])ccc2NC(=O)CNC2CCCC(C)C2C)cc(OC)c1` (centres undefined): the Inhibition stood at 97% with Plasmodium falciparum [1], 80% with Plasmodium falciparum [2] and 21% with HepG2.
Taken in the same sequence, the figures for `COc1ccc(-c2csc(N(CCCN(C)C)C(=O)c3cc4c(C)nn(-c5ccccc5)c4s3)n2)cc1.Cl` were 100%, 16% and 100%.
The corresponding values for `CN1CCC(NCc2ccc(-c3ccc(S(=O)(=O)NCc4ccccc4)s3)cc2)CC1.O=C(O)C(F)(F)F` are 99%, 95% and 77%.
The corresponding values for `CO/C(=C\C=C\c1cc2cc(Cl)c(Cl)cc2[nH]1)C(=O)NCCCN1CCN(c2cccc(O)c2)CC1` are 91%, 100% and 46%.
`COc1ccc(S(=O)(=O)Nc2ccc(C(=O)NCc3ccc(C(F)(F)F)cc3)cc2)cc1N1CCN(CC2CC2)CC1.O=C(O)C(F)(F)F`: the figures for the Inhibition in the assay on Plasmodium falciparum [1], in the assay with Plasmodium falciparum [2] and with HepG2 were 95%, 1% and 34%, respectively.
Taken in the same sequence, the figures for `Cc1cc(N[C@@H](Cc2ccccc2)C(=O)NCCCOC(C)C)nc(NCC2CCCCC2)n1.O=C(O)C(F)(F)F` were 94%, 25% and 17%.
Taken in the same sequence, the figures for `COc1ccc2ncc(F)c(CCN3C[C@H](CNCc4cc(F)c5c(c4)NC(=O)CO5)[C@H](O)C3)c2n1.Cl` were 94%, 23% and 3%.
Regarding `Nc1cccc(CNCc2cccc(-c3csc(-c4nc5ccccc5[nH]4)c3)c2)c1.O=C(O)C(F)(F)F`, the Inhibition in the assay on Plasmodium falciparum [1] came to 100%; in the assay with Plasmodium falciparum [2] it was 63%; in the assay on HepG2, 13%.
Taken in the same sequence, the figures for `CC(C)(C)CN1C(=O)C(c2ccccc2)(c2ccccc2)N=C1N.O=CO` were 98%, 94% and 32%.
Taken in the same sequence, the figures for `O=C(Nc1ccc(OC2CCN(Cc3ccc(F)cc3)CC2)cc1)c1cccs1.O=C(O)C(F)(F)F` were 84%, 52% and 6%.
As to `Cc1nc(N)nc(N)c1-c1ccc(Br)cc1`, the Inhibition with Plasmodium falciparum [1] worked out at 98%; in the assay on Plasmodium falciparum [2], 1%; with HepG2, 46%.
The corresponding values for `Oc1ccc2[nH]c(-c3ccc(OC(F)(F)F)cc3)nc2c1CNC1CCCC1` are 99%, 97% and 32%.
Taken in the same sequence, the figures for `Cc1cccc2nc(-c3ccc(-c4ccc(CN5CCCCC5)cc4)s3)[nH]c12.O=C(O)C(F)(F)F` were 99%, 87% and 16%.
Taken in the same sequence, the figures for `Cc1ccc(C)c(NC(=O)Nc2ccc(C)c(-c3ccc(C(=O)Nc4ccncc4)cc3)c2)c1` were 98%, 59% and 46%.
On to `O=C(Nc1ccc(C(F)(F)F)cc1)c1ccc(S(=O)(=O)NC2CCCN(CC3CCCCC3)C2)cc1.O=C(O)C(F)(F)F` (centres undefined), for which the Inhibition with Plasmodium falciparum [1] worked out at 99%; in the assay on Plasmodium falciparum [2], 0%; in the assay on HepG2 it was 45%.
The corresponding values for `Cc1noc(C)c1-c1ccc2c(Nc3ccccc3C(C)(C)C)c(C(=O)NCc3ccccc3)cnc2c1.Cl` are 99%, 89% and 20%.
For the molecule `COC(=O)c1cccc(CNCc2cccc(-c3ccc(-c4nc5ccccc5[nH]4)s3)c2)c1.O=C(O)C(F)(F)F`, the Inhibition in the assay with Plasmodium falciparum [1] is 93%; in the assay on Plasmodium falciparum [2], 59%; in the assay with HepG2, 0%.
Taken in the same sequence, the figures for `Cc1cccc(Cl)c1Nc1nnc(-c2cccc(C(=O)NC[C@@H]3CC[C@H]4C[C@@H]3C4(C)C)c2)o1` were 85%, 69% and 2%.
Taken in the same sequence, the figures for `CCCc1cc(Cc2cnc(N)nc2N)ccc1OCCCCCC(=O)O.Cl` were 97%, 0% and 3%.
Taken in the same sequence, the figures for `O=C(NCCNc1ccnc(Nc2ccc(F)cc2)n1)c1cc2ccccc2s1` were 99%, 34% and 0%.
Consider `COc1ccc(CNCc2ccc(-c3ccc(-c4nc5cc(C(F)(F)F)ccc5[nH]4)s3)cc2)cc1.O=C(O)C(F)(F)F`, for which the Inhibition with Plasmodium falciparum [1] amounted to 100%; in the assay on Plasmodium falciparum [2], 98%; in the assay on HepG2, 38%.
The corresponding values for `O=C(Nc1ccc(F)cc1)NC1CCN(c2ccnc3cc(Cl)ccc23)C1.O=C(O)C(F)(F)F` (centres undefined) are 100%, 67% and 17%.
The corresponding values for `O=C(Cc1c[nH]cn1)Nc1ccc(-c2cccc(-c3nc4cc(F)ccc4[nH]3)c2)cc1` are 100%, 70% and 28%.
For `O=S(=O)(Nc1cccc(CCN2CCC(N3CCCCC3)CC2)c1)c1cccc(C(F)(F)F)c1`, the Inhibition with Plasmodium falciparum [1] is 100%; with Plasmodium falciparum [2], 13%; with HepG2, 25%.
Taken in the same sequence, the figures for `COc1cc(O)c2c(=O)c(OC)c(-c3cccc(Cl)c3OC3O[C@H](CO)[C@@H](O)[C@H](O)[C@H]3O)oc2c1OC` (some centres undefined) were 100%, 6% and 16%.
Taken in the same sequence, the figures for `C/N=C(/Nc1c(Cl)cccc1Cl)N(C)C.O=C(O)/C=C/C(=O)O` were 98%, 1% and 0%.
Regarding `COc1ccc(NC(=O)Nc2ccc(-c3ccncc3)c(Cl)c2)cc1N1CCN(C)CC1`, the values for the Inhibition in the assay on Plasmodium falciparum [1], in the assay with Plasmodium falciparum [2] and in the assay with HepG2 were 98%, 62% and 19%, respectively.
The corresponding values for `CCCCCCNC(=O)C1Cc2c([nH]c3cc(Cl)ccc23)C2(CCN(CCC)CC2)N1` (centres undefined) are 92%, 18% and 8%.
Taken in the same sequence, the figures for `COc1cc(C(=O)NC2CCc3ccccc32)cc(Cl)c1OC` (centres undefined) were 85%, 60% and 12%.
Taken in the same sequence, the figures for `Cc1cc(=O)c2cc(Oc3ccc(OC(F)(F)F)cc3)ccc2[nH]1` were 86%, 71% and 20%.
Take `NC1CCCN(Cc2cccc(-c3cccc(-c4nc5ccccc5[nH]4)c3)c2)C1.O=C(O)C(F)(F)F` (centres undefined): the values for the Inhibition in the assay on Plasmodium falciparum [1], in the assay on Plasmodium falciparum [2] and with HepG2 were 100%, 61% and 24%, respectively.
For `Oc1cc(NCCCNC2CCc3c(Cl)cc(Cl)cc32)nc2ccccc12` (centres undefined), the Inhibition amounted to 100% in the assay on Plasmodium falciparum [1], 29% with Plasmodium falciparum [2] and 3% in the assay with HepG2.
The corresponding values for `O=C(NCCN1CCCC1)c1cccc(-c2ccc(-c3nc4ccccc4[nH]3)s2)c1` are 96%, 13% and 27%.
The corresponding values for `CC(C)[C@H](NC(=O)c1ccc(O)c(-c2cccc(C(F)(F)F)c2)c1)C(=O)NC1CCCc2ccccc21` (some centres undefined) are 82%, 25% and 2%.
The corresponding values for `O=C(Nc1ccc(Oc2ccccc2)cc1)N[C@@H](Cc1ccc(O)cc1)C(=O)NC1CCN(Cc2ccc(O)c([N+](=O)[O-])c2)C1` (some centres undefined) are 100%, 0% and 0%.
As for `Cc1nc(-c2nc(NCc3ccccn3)ncc2-c2ccsc2)sc1C`, the Inhibition with Plasmodium falciparum [1] amounted to 92%; with Plasmodium falciparum [2] it was 87%; in the assay with HepG2, 0%.
Turning to `COc1ccc2nccc([C@@H](O)CN3CCC(NCc4nc5c(cc4Cl)SCC(=O)N5)C(F)C3)c2c1.Cl` (some centres undefined), the Inhibition was 94% and 99% with Plasmodium falciparum [1]; 94% and 100% in the assay on Plasmodium falciparum [2]; 20% and 10% in the assay on HepG2.
